Active and inactive are the calls of the source.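 Rule for the calls: active = CXCR6 mean IC50 below 15 µM, and neither CCR6 nor CXCR5 mean IC50 under five times that; inactive = the rest.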

Chain of C-X-C chemokine receptor type 6 (Homo sapiens) (O00574 whole entry, looked up): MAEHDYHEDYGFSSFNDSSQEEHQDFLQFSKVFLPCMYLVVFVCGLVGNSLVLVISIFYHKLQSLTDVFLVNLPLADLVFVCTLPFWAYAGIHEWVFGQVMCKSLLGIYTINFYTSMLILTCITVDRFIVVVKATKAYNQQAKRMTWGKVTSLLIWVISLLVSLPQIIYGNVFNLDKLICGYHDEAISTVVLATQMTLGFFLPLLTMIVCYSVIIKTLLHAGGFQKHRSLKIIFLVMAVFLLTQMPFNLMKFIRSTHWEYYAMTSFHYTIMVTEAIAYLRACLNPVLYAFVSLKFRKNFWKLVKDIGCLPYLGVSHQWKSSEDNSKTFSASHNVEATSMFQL

This test concerns the target C-X-C chemokine receptor type 6 (Homo sapiens) (UniProt O00574). The test can be described thus: antagonist selectivity across CCR6, CXCR5 and CXCR6 – cell-based, CHO-K1 PathHunter beta-arrestin, luminescence, selectivity assay for CXCR6 antagonist project, profiling panel (AID 651601). The note with it: antagonist mode, mean of runs.
Consider `COc1cccc(C(=O)NC2CC3CCCC(C2)N3CC(=O)Nc2ccc(N(C)C)cc2)c1` (stereo unspecified), for which the molecule was classed as inactive.
Turning to `COc1cc(C(=O)NC2CC3CCCC(C2)N3CC(=O)Nc2ccccc2)cc(OC)c1OC` (stereo unspecified), the result was active.
With `O=C(CN1C2CCCC1CC(NC(=O)c1ccccc1)C2)Nc1ccccc1` (stereo unspecified) the entry was “inactive”; with `COc1cccc(C(=O)NC2CC3CCCC(C2)N3CC(=O)Nc2ccccc2C(F)(F)F)c1` (stereo unspecified), “inactive”.
Consider `O=C(CN1C2CCCC1CC(NC(=O)c1ccccc1)C2)Nc1ccccc1C(F)(F)F` (stereo unspecified), for which the call was inactive.
The result for `CN(C)c1ccc(NC(=O)CN2C3CCCC2CC(NC(=O)c2ccccc2)C3)cc1` (stereo unspecified) reads “inactive”.

The record behind these values is PubChem BioAssay AID651601 (Sanford-Burnham Center for Chemical Genomics, 2012).
